Results published in the supplement of paper PMC6555819.

How the values were obtained:
Assay in all cases: PBM binding z-score (relative to random genomic background probes); higher = stronger binding; sequences stand for … in GC…GCGATTGACAGCGTAGAATGAAGG
[1] = tested on: FXR:RXRa (NR concentration 270 nM, RXRa partner concentration 90 nM)
Method in brief: (§1)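 Regression normalization was applied to scanned fluorescence from custom Agilent 4×180K protein-binding microarrays. Before scanning, arrays were incubated 1 h with ligand-free nuclear receptor dimers, and binding was detected with antibodies against each partner (one per run). Binding z-scores use the random background probes as reference.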

[2] = tested on: LXRa:RXRa (NR concentration 270 nM, RXRa partner concentration 90 nM)
Method in brief: as §1

[3] = tested on: LXRa homodimer (NR concentration 270 nM)
Method in brief: as §1

[4] = tested on: LXRb:RXRa (NR concentration 270 nM, RXRa partner concentration 90 nM)
Method in brief: as §1

[5] = tested on: LXRb homodimer (NR concentration 270 nM)
Method in brief: as §1

[6] = tested on: PPARa:RXRa (NR concentration 270 nM, RXRa partner concentration 90 nM)
Method in brief: as §1

[7] = tested on: PPARg:RXRa (NR concentration 180 nM, RXRa partner concentration 90 nM)
Method in brief: as §1

[8] = tested on: PPARg:RXRa 270nM:90nM, anti-RXR (NR concentration 270 nM, RXRa partner concentration 90 nM)
Method in brief: as §1

[9] = tested on: PPARg:RXRa 30nM:10nM, anti-RXR (NR concentration 30 nM, RXRa partner concentration 10 nM)
Method in brief: as §1

[10] = tested on: PPARg:RXRa 90nM:30nM, anti-RXR (NR concentration 90 nM, RXRa partner concentration 30 nM)
Method in brief: as §1

[11] = tested on: PPARg:RXRa DBDmut IVT, anti-RXR (DBD mutation: RXRa K156A/R161A, NR concentration 270 nM, RXRa partner concentration 90 nM)
Method in brief: as §1

[12] = tested on: PPARg:RXRa IVT, anti-PPARg (NR concentration 270 nM, RXRa partner concentration 90 nM)
Method in brief: as §1

[13] = tested on: PPARg DBDmut:RXRa IVT, anti-PPARg (DBD mutation: PPARg1 K132A/R137A, NR concentration 270 nM, RXRa partner concentration 90 nM)
Method in brief: as §1

[14] = tested on: PPARg DBDmut IVT, anti-PPARg (DBD mutation: PPARg1 K132A/R137A, NR concentration 270 nM)
Method in brief: as §1

[15] = tested on: PPARg homodimer (NR concentration 180 nM)
Method in brief: as §1

[16] = tested on: PXR:RXRa (NR concentration 270 nM, RXRa partner concentration 90 nM)
Method in brief: as §1

[17] = tested on: PXR homodimer (NR concentration 270 nM)
Method in brief: as §1

[18] = tested on: RARa:RXR (NR concentration 270 nM, RXRa partner concentration 90 nM)
Method in brief: as §1

[19] = tested on: RARa homodimer (NR concentration 270 nM)
Method in brief: as §1

[20] = tested on: RARb:RXRa (NR concentration 270 nM, RXRa partner concentration 90 nM)
Method in brief: as §1

| Sequence | PBM binding z-score [1] | PBM binding z-score [2] | PBM binding z-score [3] | PBM binding z-score [4] | PBM binding z-score [5] | PBM binding z-score [6] | PBM binding z-score [7] | PBM binding z-score [8] | PBM binding z-score [9] | PBM binding z-score [10] | PBM binding z-score [11] | PBM binding z-score [12] | PBM binding z-score [13] | PBM binding z-score [14] | PBM binding z-score [15] | PBM binding z-score [16] | PBM binding z-score [17] | PBM binding z-score [18] | PBM binding z-score [19] | PBM binding z-score [20] |
| --- | --- | --- | --- | --- | --- | --- | --- | --- | --- | --- | --- | --- | --- | --- | --- | --- | --- | --- | --- | --- |
| CCTCGGAGGACAACAGGAGGTCGGAGCTGCCAGA | -0.0236 | -0.0275 | -0.149 | -0.236 | -0.893 | 0.19 | -0.122 | -0.445 | -0.792 | -1.05 | -0.0819 | -0.232 | -0.343 | -1.52 | -0.189 | 0.00803 | -0.239 | 0.109 | 0.111 | 1.55 |
| ACTAGCAGGCCATGTTTGGGTCACTCAAACAAAG | 0.27 | -0.058 | -0.283 | 0.735 | -0.846 | 1.31 | 0.145 | 0.304 | -0.51 | -0.31 | 0.691 | 1.13 | -0.241 | -1.08 | 0.0761 | 0.404 | -0.559 | 1.37 | -0.914 | 1.72 |
| CGGCCAAGGTCAGAGAGGTCAGTGAATGCCGAGT | 6.02 | 5.04 | 2.26 | 4.41 | -0.527 | 4.79 | 3.72 | 4.34 | 0.655 | 2.75 | 3.09 | 3.49 | -0.798 | -1.36 | 3.78 | 5.99 | 12 | 5.43 | 1.18 | 5.21 |
| CCTACTGAGCCAAAGGTCATTGATTCCAATGCTC | 5.45 | 5.55 | 4.66 | 5.13 | 2.18 | 5.53 | 8.72 | 8.74 | 7.32 | 9.2 | 1.79 | 3.91 | 0.27 | 0.224 | 5.35 | 5.49 | 2.67 | 5.91 | 2.36 | 4.57 |
| AGAATGAGGTTAAGATCAGGGAAACAGAATACAT | 2.37 | 2.14 | -0.0625 | 1.9 | -0.0135 | 3.67 | 2.46 | 2.54 | 1.11 | 1.75 | 2.82 | 2.83 | 1.43 | 0.885 | 0.847 | 1.38 | 0.732 | 2.08 | 0.481 | 2.01 |
| ATCGAAAGGTCGAGGTGAGTATTGAGAAAGGGAA | 4.14 | 3.39 | -0.0656 | 2.81 | 0.293 | 4.74 | 3.29 | 3.53 | 1.37 | 2.19 | 0.628 | 2.34 | 0.498 | 0.451 | 1.67 | 2.33 | 0.428 | 3.07 | 0.977 | 4.15 |
| CCGAGTAGGTTATCGGGCATTCAGGCAACGGTGA | 0.12 | 0.322 | 0.154 | -0.0205 | -0.739 | 1.32 | 1.8 | 2.7 | 0.915 | 1.54 | 2.93 | 2.72 | -1.04 | -1.21 | 0.257 | -0.121 | -0.43 | 0.241 | 0.0766 | 0.742 |
| TGAATGAGGTTAAAGATGAGGGAACGTGGCGTCG | 2.79 | 2.16 | 0.0267 | 1.29 | 0.831 | 3.65 | 3.77 | 4.65 | 2.44 | 4.35 | 2.54 | 2.8 | 0.619 | 0.196 | 0.933 | 1.49 | 0.214 | 2.17 | 0.368 | 2.1 |
| TCATATAGGTAAAAGGTTAAAGTCGGTGTGGTAA | 3.06 | 3.43 | 1.29 | 3.39 | 0.553 | 5.77 | 10.2 | 8.8 | 9.29 | 9.7 | 4.98 | 5.34 | 1.14 | 1.22 | 2.21 | 3.01 | 1.15 | 4.32 | 2.65 | 2.64 |
| ACTAGCAGGCCAAGCTTGGGTCACTCAAACAAAG | -0.0796 | 0.111 | -0.692 | 0.455 | -0.932 | 1.22 | 0.00964 | 0.21 | -0.684 | -0.194 | 1.14 | 0.724 | -0.775 | -0.566 | 0.296 | 0.742 | -0.908 | 1.66 | -1.21 | 1.77 |
| CCTCTTAGTTGACCATAAGGGCAACCGAAGCTCG | 0.875 | 0.419 | 0.345 | 0.647 | 0.541 | 0.868 | 0.219 | 0.342 | -0.34 | 0.305 | 0.417 | 0.373 | 0.452 | -0.136 | 1.43 | 0.861 | 0.453 | 1.04 | 0.928 | 1.7 |
| AGTCAAAGTTCGCTAGGTAACGTAAGATTCAGCT | 0.102 | 0.248 | -0.0137 | 0.158 | -0.513 | 0.793 | 1.64 | 2.36 | 0.554 | 1.85 | 0.109 | 1.13 | 0.0923 | 0.244 | 0.129 | 0.563 | 0.141 | 0.661 | 0.175 | 2 |
| CGACCAAGGTCAAGGTCAGTGAAAGAGACTCGAA | 7.76 | 5.28 | 0.72 | 4.53 | 0.222 | 6.07 | 6.71 | 6.54 | 2.6 | 5.32 | 3.29 | 4.75 | 0.143 | -0.162 | 3.87 | 4.59 | 0.777 | 4.89 | 1.42 | 5.78 |
| GCGACTGGGGCATCAGCAGGTAACCATAACTTAA | -0.303 | -0.254 | -0.127 | 0.0489 | -0.791 | 0.658 | 0.905 | 0.685 | -0.0973 | 0.285 | 3.85 | 3.1 | -0.465 | -0.924 | 0.206 | -0.194 | -0.176 | 0.582 | -0.479 | 0.352 |
| GCTTGTAGATCAAGGTAAAGAAAGACTAAGCTAA | -0.136 | -0.278 | -0.768 | -0.413 | -0.986 | -0.222 | 0.0186 | 0.28 | -0.318 | -0.167 | 0.905 | 0.644 | -0.0923 | 0.000518 | -0.791 | -0.53 | -0.448 | 0.178 | -0.716 | -0.161 |
| TCTATTAGTTGAAGGGCAAGCGACGAGTCCGTTT | 0.609 | 1.02 | 0.0576 | 0.863 | 0.193 | 1.04 | 0.0198 | 2.29 | 3.57 | 2.98 | 2.2 | 0.635 | 0.42 | 0.671 | 0.728 | 0.841 | 0.859 | 0.478 | 0.687 | 1.53 |
| CGTCCAAGGTCATAGGATGTCAGTGAAGACAGAT | 7.4 | 5.86 | 1.1 | 4.02 | 0.568 | 5.6 | 4.69 | 5.42 | 1.9 | 3.95 | 3.22 | 3.9 | 1.13 | 0.513 | 2.45 | 4.69 | 1.15 | 4.58 | 0.89 | 5.08 |
| CCTCGGAGGGCAGAAGGTCAGAGCTGTCCGCTTT | 1.58 | 1.92 | -0.356 | 1.12 | -1.06 | 2.48 | 0.613 | 2.48 | -0.473 | 1.44 | 0.357 | 0.981 | -1.69 | -1.6 | 0.905 | 1.94 | -0.405 | 2.53 | -0.604 | 3.69 |
